Compounds with a hit are over-represented: about 18% of the library has one in this group of screens.
LDHA block: LDHA (human) enzyme inhibition; P00338; purified LDHA, NADH/diaphorase-resazurin fluorescence; hits give low values; activity change, % (values are at about 110 or 230 µM); 0.15% of 480,000 active; AID 1347041; in the data active = activity change below about -30%; inconclusive = mostly about -25% to -30%;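 also: plate controls were DMSO wells for no effect and wells without enzyme for full effect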
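Human LDH5 (2 nM) was incubated with 0.06 mM NADH and 0.2 mM pyruvate for 5 min at room temperature in Tris pH 7.4. Remaining NADH was coupled through diaphorase/resazurin, and resorufin fluorescence was read at 0 and 20 min.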
RORg inh: blocks mouse ROR gamma transcriptional activity; P51450; 5.4% of 310,000 active; AID 2551; Drosophila S2 Gal4-RORgamma UAS-luciferase reporter, 20 h; Potency, µM (series often up to 53.6 µM), for inactives: top-dose activity change, negative = inhibition, hits mostly inhibitors; also: potency is read from the fitted curve at half-maximal effect; nearly all actives have a fitted effect of over 60% in size
Target sequence (P51450 whole entry, looked up, the tested form may be a part): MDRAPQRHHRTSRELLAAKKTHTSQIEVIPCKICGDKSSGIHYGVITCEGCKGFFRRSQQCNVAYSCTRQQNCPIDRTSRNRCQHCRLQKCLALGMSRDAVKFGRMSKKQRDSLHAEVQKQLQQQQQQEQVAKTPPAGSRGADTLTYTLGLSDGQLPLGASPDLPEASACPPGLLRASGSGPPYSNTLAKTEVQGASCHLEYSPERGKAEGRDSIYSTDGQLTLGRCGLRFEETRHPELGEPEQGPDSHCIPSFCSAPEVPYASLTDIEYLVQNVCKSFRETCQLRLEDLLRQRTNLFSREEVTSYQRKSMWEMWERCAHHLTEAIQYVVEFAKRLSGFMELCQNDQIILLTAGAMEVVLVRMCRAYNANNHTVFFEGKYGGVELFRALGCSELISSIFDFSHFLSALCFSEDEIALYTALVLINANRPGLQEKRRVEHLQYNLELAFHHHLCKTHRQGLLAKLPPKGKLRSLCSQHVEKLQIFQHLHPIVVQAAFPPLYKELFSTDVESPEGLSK
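Compounds are pin-transferred onto Drosophila Schneider cells expressing a copper-inducible Gal4–ROR gamma transactivation domain fusion. After 1 hr, copper sulfate is added to 700 uM final; luciferase is read 20 hr later.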
TDP1 cell CPT: growth inhibition of DT40 Tdp1-/-;hTDP1 cells with camptothecin (screen for TDP1 inhibitors); chicken DT40 Tdp1-/-;hTDP1 cells + 20 nM CPT, ATP luminescence, 48 h; Potency, µM (doses to about 46.2 µM), inactives show at the highest dose activity change, negative = growth inhibition, usual class: inhibitors; 12% of 420,000 active; AID 686979; also: potency is read from the fitted curve at half-maximal effect; nearly all actives have a fitted effect of over 55% in size
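Chicken DT40 Tdp1-/- cells stably complemented with human TDP1 were seeded at 400 cells/well in medium containing 20 nM camptothecin, exposed to pin-transferred compounds, and grown at 37 °C for at least 48 hr. Viability was read as ATP luminescence.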
TDP1 cell noCPT: qHTS for Inhibitors of human tyrosyl-DNA phosphodiesterase 1 (TDP1): qHTS in cells in absence of CPT; DT40 Tdp1-/- hTDP1 cells, no CPT, ATP luminescence, 48 h; Potency, µM (doses to about 46.2 µM), inactives show at the highest dose activity change, negative = growth inhibition, hits mostly inhibitors; 15% of 420,000 active; AID 686978, 2013; also: potency is read from the fitted curve at half-maximal effect; nearly all actives have a fitted effect of over 55% in size
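DT40 Tdp1-/-;hTDP1 cells, no CPT (DMSO vehicle only), 400 cells/well; compounds pin-transferred; ≥48 hr, 37 °C; CellTiter-Glo 30 min RT dark, luminescence read.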
VP16 counter: counter-screen for ROR gamma inhibitors: Gal4-VP16 reporter. 3.5% of 310,000 active. Potency, µM (series often up to 53.6 µM), for inactives: at the top dose activity, negative = inhibition, usual class: inhibitors. AID 2546. Drosophila S2 Gal4-VP16 UAS-luciferase, luminescence, 20 h;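 also: Gal4-VP16 expression switched on by copper sulfate through the metallothionein promoter; potency is read from the fitted curve at half-maximal effect; nearly all actives have a fitted effect of over 50% in size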
IL1B secr inh: inhibitors of inflammasome signaling (IL-1 beta secretion) | THP-1 LPS/ATP IL-1B secretion, AlphaLISA, 16 h; hits give low values | activity change, % at 57.5 µM | 4.7% of 360,000 active | AID 743279; in the data active = activity change below about -50%; inconclusive = mostly about -30% to -49%
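Secreted IL-1B measured by AlphaLISA bead assay after 16 h compound exposure of THP-1 cells; compounds (final up to 57.5 uM) added 1 h before LPS (250 ng/mL) and ATP (1.25 mM) stimulation; lower signal means less secretion.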
Active calls of the source: *; [ ] = remark or other dose. Unless noted, calls follow the shape of the dose curve; as a rule, active = well fitted curve in the direction sought with a large enough effect; inconclusive = small, poorly fitted or top-dose-only effect, or another doubt; inactive = no such curve, though single readings can be large; an effect the other way counts as inactive or inconclusive. Unless noted, % is scaled to controls: 0 for no effect and ±100 for the full control effect.

Screening COc1ccc(Oc2cc(CNS(=O)(=O)N3CCCCCC3)ccn2)cc1 returned LDHA block -21.
`COc1ccc(C(=O)NCCn2cc(SCc3cccc(F)c3)c3ccccc32)cc1OC` gave LDHA block -1, TDP1 cell CPT 9.2µM* and TDP1 cell noCPT 4.6µM*.
CC1(c2ccc(Cl)cc2)CC(C)(C)N(C(=O)c2ccccc2)c2ccccc21 (stereo unspecified) was read as LDHA block -3, TDP1 cell CPT inconclusive and TDP1 cell noCPT inconclusive.
Screening CC(C(=O)Nc1ccc(C(F)(F)F)cc1)N(C)CC(=O)N1CCN(Cc2ccccc2)CC1 (stereo unspecified) returned LDHA block -19, TDP1 cell CPT inconclusive, TDP1 cell noCPT inconclusive and IL1B secr inh -51*.
`CCOC(=O)c1c(C)n(-c2ccccc2)c2ccc(OCCN(C)C)cc12` gave LDHA block 1, RORg inh -39%, TDP1 cell CPT inconclusive, TDP1 cell noCPT inconclusive, VP16 counter -5% and IL1B secr inh -80*.
Screening CCOC(=O)c1c(NC(=O)C2=COCCO2)sc2c1CCN(C(=O)OC)C2 returned LDHA block -6, TDP1 cell CPT inconclusive, TDP1 cell noCPT 18µM* and IL1B secr inh -26.
CCCSc1ncc(Cl)c(C(=O)N(Cc2ccc(N(C)C)cc2)C2CCS(=O)(=O)C2)n1 (stereo unspecified) was read as LDHA block -4, TDP1 cell CPT inconclusive and TDP1 cell noCPT inconclusive.
`Cc1ccc(C23CC4CC(CC(C(=O)N5CCN(C)CC5)(C4)C2)C3)cc1` gave LDHA block 0, RORg inh -2%, TDP1 cell CPT inconclusive, TDP1 cell noCPT inconclusive, VP16 counter 0% and IL1B secr inh -26.
Cc1ccc(S(=O)(=O)NCCC(=O)Nc2cc(S(=O)(=O)N(C)C)ccc2C)cc1C was read as LDHA block -8, RORg inh 3%, TDP1 cell CPT -17%, TDP1 cell noCPT 16µM*, VP16 counter -17% and IL1B secr inh 25.
For O=c1c(Cl)c(N2CCN(S(=O)(=O)c3ccc4ccccc4c3)CC2)cnn1-c1ccccc1 the results were LDHA block -1.
Screening CC1=Nn2c(nnc2-c2cc(-c3ccccc3)n[nH]2)SC1 returned LDHA block -6, RORg inh 35%, TDP1 cell CPT -14%, TDP1 cell noCPT -19%, VP16 counter -1% and IL1B secr inh 9.
Screening COc1ccccc1-c1c(C#N)c(N)nc2c1CCc1ccccc1-2 returned LDHA block 13, RORg inh -9%[10 µM], TDP1 cell CPT 6.5µM*, TDP1 cell noCPT 6.5µM*, VP16 counter inconclusive and IL1B secr inh 63.
Cc1ccc(NC(=O)N2CCN(c3ccc(Cl)c(Cl)c3)CC2)cc1 was read as LDHA block 2, TDP1 cell CPT inconclusive and TDP1 cell noCPT 3.3µM*.
For COc1cc(CNCc2ccccc2)ccc1OCC(O)c1ccccc1 (stereo unspecified) the results were LDHA block -10, RORg inh -31%, TDP1 cell CPT -25%, TDP1 cell noCPT inconclusive, VP16 counter -5% and IL1B secr inh -7.
For Cc1cc[n+](CC[n+]2ccc(C)cc2)cc1 the results were LDHA block -17, TDP1 cell CPT -2%, TDP1 cell noCPT -9% and IL1B secr inh 39.
For CCN(c1ccccc1)S(=O)(=O)c1ccc(OC)c(NC(=O)c2ccccc2OC)c1 the results were LDHA block 1, TDP1 cell CPT 21µM*, TDP1 cell noCPT inconclusive and IL1B secr inh 11.
CCc1cccc(CC)c1NC(=O)Cn1c(-c2ccccc2Cl)nc2ccccc21 was read as LDHA block 4, RORg inh 14%, TDP1 cell CPT 1%, TDP1 cell noCPT -5%, VP16 counter -11% and IL1B secr inh 26.
`O=c1nc(-c2ccccc2)c2cc(Br)ccc2[nH]1` gave LDHA block -2, RORg inh -5%, TDP1 cell CPT 0.33µM*, TDP1 cell noCPT 0.23µM*, VP16 counter -14% and IL1B secr inh -24.
`CC(C)CN1CCN(CCN(C)Cc2ccccc2)CC1` gave LDHA block -1.
`CCN(c1ccccc1)S(=O)(=O)c1ccc(OC)c(NC(=O)c2n[nH]c(=O)c3ccccc23)c1` gave LDHA block 1.
`COC(=O)c1ccc(Cn2c(O)c(N=NC(N)=S)c3ccccc32)o1` gave LDHA block 0, RORg inh 1.1µM*, TDP1 cell CPT inconclusive, TDP1 cell noCPT inconclusive, VP16 counter 13µM* and IL1B secr inh inconclusive.
Cc1ccc2nc(-c3cccc(Br)c3)c(CC3CCCCC3)n2c1 was read as LDHA block 0, TDP1 cell CPT inconclusive, TDP1 cell noCPT inconclusive and IL1B secr inh -5.
For COc1ccc(S(=O)(=O)N(C)C[C@H]2Oc3cc(Br)ccc3S(=O)(=O)N([C@H](C)CO)C[C@H]2C)cc1 the results were LDHA block -5, TDP1 cell CPT inconclusive, TDP1 cell noCPT 21µM* and IL1B secr inh 23.
CSc1ccc(-c2nc3c(C)cccn3c2Nc2ccc3c(c2)OCCO3)cc1 was read as LDHA block 5, TDP1 cell CPT inconclusive and TDP1 cell noCPT inconclusive.
`COc1ccccc1CCNC(=O)Nc1cccc(CN2CCOC2=O)c1` gave LDHA block 3.
Screening COc1ccc(Cl)cc1NC(=O)C1CCCN(c2ncnc3c2nc2n3CCCCC2)C1 (stereo unspecified) returned LDHA block -1, RORg inh -13%, TDP1 cell CPT 8.2µM*, TDP1 cell noCPT 8.2µM*, VP16 counter 5% and IL1B secr inh 31.
`Cc1ccc(-n2c(SCC(=O)Nc3cccc(Cl)c3)nc3n[nH]c(C)c3c2=N)cc1` gave LDHA block 0, TDP1 cell CPT 8.2µM* and TDP1 cell noCPT 7.3µM*.
For CSc1ccc(-c2nc(CSCC(=O)NCc3ccc4c(c3)OCO4)c(C)o2)cc1 the results were LDHA block 7.
CSc1cccc(NC(=O)c2cccc(N3CCCS3(=O)=O)c2)c1 was read as LDHA block 0, TDP1 cell CPT inconclusive and TDP1 cell noCPT 18µM*.

Source: PubChem (National Center for Advancing Translational Sciences (NCATS))
